ALR H2O2 inh – inhibitors of human ALR sulfhydryl oxidase, primary screen, biochemical, H2O2 detection, HRP-luminol luminescence, single point. FAD-linked sulfhydryl oxidase ALR (Homo sapiens), P55789. purified ALR, DTT oxidation. inhibition, % (no concentration beside the values). 3.8% of 290,000 active;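 active means mean replicate inhibition above about 79%, with every replicate also reaching it, limit read from the data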
PolyA inhibitor – polyadenylation inhibitors in yeast reporter cells, primary screen, luminescence, S. cerevisiae | activity score, % at 12 µM | 0.02% of 300,000 active | S. cerevisiae SKY197-pL101 polyadenylation reporter, beta-gal luminescence; efflux-impaired pdr1/pdr3 knockout yeast; score 100 = 6 SD above DMSO;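 active means lowest replicate activity score at least 50, where 100 means six control SD above control mean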;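 further: yeast exposed to compound for 9 h at 30 °C; higher score means more reporter readthrough which indicates perturbed polyadenylation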
CaV13 ICDI inh – Disruptors of the CACNA1D IQ motif to Ca2+-dependent inactivation inhibitor domain association, primary screening, Förster resonance energy transfer in intact living …. HEK cells, CFP/YFP FRET ICDI-IQ, plate reader, 10 min; percent FRET-ratio fall versus neutral wells. inhibition, % at 12.3 µM. 0.098% of 340,000 active. AID 743397;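 active means mean replicate inhibition of at least 30% and at least 1% of replicates passing that level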;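 further: 0% = median of the neutral control wells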
IDE act – human IDE activators in live cells, primary screen, fluorescence polarization, HEK cells, FAbeta-B substrate | Insulin-degrading enzyme (Homo sapiens), P14735 | FAbeta-B cleavage; 0% vehicle, 100% cell-free pure enzyme wells | activation, % at 5.96 µM | 0.073% of 340,000 active | AID 493087, 2011;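 active means activation above the mean of all tested compounds plus 3 SD, set per screening campaign, cut at about 17% in these data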
Target sequence (P14735 whole entry, looked up): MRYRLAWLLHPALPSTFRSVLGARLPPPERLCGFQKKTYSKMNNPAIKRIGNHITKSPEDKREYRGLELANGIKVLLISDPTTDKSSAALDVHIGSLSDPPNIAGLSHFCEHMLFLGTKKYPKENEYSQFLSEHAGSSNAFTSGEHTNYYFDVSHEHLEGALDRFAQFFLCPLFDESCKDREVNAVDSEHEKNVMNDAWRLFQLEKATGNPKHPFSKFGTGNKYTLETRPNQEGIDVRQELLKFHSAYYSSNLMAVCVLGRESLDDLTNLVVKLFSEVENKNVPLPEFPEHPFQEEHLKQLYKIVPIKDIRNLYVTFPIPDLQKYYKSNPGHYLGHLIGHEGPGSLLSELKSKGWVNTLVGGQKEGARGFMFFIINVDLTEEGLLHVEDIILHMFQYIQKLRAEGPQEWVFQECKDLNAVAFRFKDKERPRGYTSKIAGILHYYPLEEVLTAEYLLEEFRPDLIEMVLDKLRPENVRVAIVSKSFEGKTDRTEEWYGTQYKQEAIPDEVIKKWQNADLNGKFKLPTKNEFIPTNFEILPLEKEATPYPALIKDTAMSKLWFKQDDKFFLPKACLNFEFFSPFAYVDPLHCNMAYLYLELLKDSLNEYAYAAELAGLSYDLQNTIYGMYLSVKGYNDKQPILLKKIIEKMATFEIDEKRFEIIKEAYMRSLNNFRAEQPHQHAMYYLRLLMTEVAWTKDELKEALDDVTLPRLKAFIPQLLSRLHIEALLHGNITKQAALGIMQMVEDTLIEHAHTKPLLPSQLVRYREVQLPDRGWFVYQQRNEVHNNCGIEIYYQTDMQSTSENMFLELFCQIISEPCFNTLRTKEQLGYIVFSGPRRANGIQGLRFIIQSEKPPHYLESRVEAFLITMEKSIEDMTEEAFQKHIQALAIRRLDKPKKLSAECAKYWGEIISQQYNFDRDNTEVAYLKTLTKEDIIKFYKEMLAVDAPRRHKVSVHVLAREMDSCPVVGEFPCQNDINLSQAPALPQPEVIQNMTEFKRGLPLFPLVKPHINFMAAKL
PfM18AAP inh – PfM18AAP inhibitors, malaria aminopeptidase, primary screen, biochemical, QFRET, recombinant enzyme. M18 aspartyl aminopeptidase (Plasmodium falciparum 3D7). H-Glu-NHMec fluorogenic cleavage. inhibition, % at 7.35 µM. 1.2% of 290,000 active;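 active means inhibition above the campaign mean inhibition over all tested compounds plus 3 SD, cut at about 28% in these data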;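 further: 0% = plate median of test compound wells and 100% = 2 mM ZnCl2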
IDE cell inh – human IDE inhibitors in live cells, primary screen, fluorescence polarization, HEK cells, FAbetaB substrate. Insulin-degrading enzyme (Homo sapiens), P14735. FAbetaB cleavage. inhibition, % at 5.59 µM. 0.41% of 320,000 active. AID 434962, 2010;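 active means percent inhibition above the average of all tested compounds plus 3 SD, set per screening campaign, cut at about 16% in these data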;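 further: IDE supplied by intact live HEK cells; FP after avidin binding of uncleaved biotin substrate so inhibition keeps polarization high; 0% = DMSO wells and 100% = 60 µM reference IDE inhibitor Ii1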
IDE cell inh cf – human IDE inhibitors in live cells, confirmation, fluorescence polarization, HEK cells, FAbetaB substrate; inhibition, % at 5.59 µM; 51% of 1,200 active; AID 435028, 2010; shares compounds with IDE cell inh; FAbetaB cleavage;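 active means mean inhibition across triplicate wells above the cutoff set by the earlier primary insulin-degrading enzyme screen, cut at about 16% in these data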;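 further: 0% = DMSO wells and 100% = 60 µM reference IDE inhibitor Ii1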
HEK293 tox – cytotoxicity in HEK cells, cytotoxicity control for IDE inhibitor project, cell-based, luminescence | shares compounds with IDE cell inh | 28% of 1,200 active | HEK293 cytotoxicity, ATP luminescence | inhibition, % at 5.59 µM; in the data active means inhibition above about 22%;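 further: 0% = vehicle wells and 100% = reference cytotoxic drug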
Numbers without * were called inactive; ? = inconclusive; / = no result given. The list is not random: actives were taken first. Their share in the collection is about 4.1%.

SMILES	ALR H2O2 inh	PolyA inhibitor	CaV13 ICDI inh	IDE act	PfM18AAP inh	IDE cell inh	IDE cell inh cf	HEK293 tox
Cc1ccc(Nc2cc(C)nc3ncnn23)cc1	-5	17	-6	4	-5	4	/	/
COc1ccccc1C(=O)Nc1ccccc1SC(=O)c1ccccc1OC	-3	-18	-18	-21	31*	43*	11	30*
Cc1cccc(C(=O)Nc2cccc(-c3ccc4nncn4n3)c2)c1	2	10	4	-29	2	20*	12	17
CCC1(CC)C(=O)C2=C3C1[C@H](C(=O)OC)CC(C(=O)OC)C[C@H]3[C@H]1C(=O)N(c3ccccc3)C(=O)[C@H]1[C@H]2C (stereo partly drawn)	-15	-8	-8	4	/	0	/	/
O=C(NC(=S)NCCN1CCOCC1)c1ccc(F)cc1	4	-6	-18	4	-1	3	/	/
Nc1nnc(SCC(=O)Nc2cc(S(=O)(=O)N3CCOCC3)ccc2Cl)s1	-3	-5	-5	0	-3	-2	/	/
O=C(NC1CCN(Cc2ccc(Cl)c(Cl)c2)CC1)c1ccccc1	/	-4	-19	-3	2	6	/	/
COC(=O)c1ccc2c(c1)C(=O)/C(=C/c1ccc(O)cc1)O2	-34	-11	-14	-106	-2	55*	86*	21
CCNC(=O)c1cc(Br)ccc1Cl	-6	10	-8	-1	8	4	/	/
Cn1c(-c2ccc(F)cc2)cnc1NCc1cccc(F)c1	/	-4	/	1	-3	7	/	/
CC(=O)N(C(C)=O)N1C(=O)c2cccc3c(N4CCOCC4)ccc(c23)C1=O	/	2	-11	-1	3	17*	6	19
O=C(O)C1c2ccccc2C(=O)N(Cc2ccc(F)cc2)C1c1ccncc1 (stereo not drawn)	-2	-14	-3	/	-9	16*	6	4
Cc1ccc(S(=O)(=O)NC[C@H]2O[C@@H](n3ccc(N)nc3=O)[C@H](O)[C@@H]2O)s1	/	/	-8	/	/	/	/	/
COc1ccc(N(CC(=O)NCc2ccccn2)S(=O)(=O)c2ccccc2[N+](=O)[O-])c(OC)c1	-8	15	0	4	4	2	/	/
CCCCCCn1c(=O)[nH]c2nc3cc(N)ccc3nc2c1=O	-23	2	-35	/	3	69*	93*	14
CCN(CC)c1ccc(/C=C(\C#N)C(=O)NCc2ccco2)cc1	/	/	10	/	9	90*	52*	14
CC(C)Sc1nc(C(F)(F)F)cc(=O)n1-c1ccccc1	-5	0	-5	1	-1	7	/	/
COc1cc(/C=C/C(O)=C/C(=O)/C=C/c2ccc(O)cc2)ccc1O	1	/	-8	-70	/	44*	109*	19
O=C(CCCCl)Oc1ccc2cc(-c3ccc4ccccc4n3)c(=O)oc2c1	2	3	7	-49	-9	37*	52*	4
Cc1cc(C)cc(Nc2cnn(C34CC5CC(CC(CC(=O)O)(C5)C3)C4)c(=O)c2Cl)c1	15	-2	-7	-31	2	32*	18*	12
O=C(NCc1ccc2c(c1)OCO2)c1nc(S(=O)(=O)Cc2ccccc2F)ncc1Cl	3	-15	-3	-5	-17	1	/	/
Cc1cs/c(=N/C(=S)Nc2ccccc2)n1C	-6	-15	-3	6	-1	5	/	/
Nc1ccc(-c2cc3ccccc3oc2=O)cc1	40	-4	-27	2	-2	0	/	/
Cc1ccc(N(CC(=O)N/N=C/c2cccc(Br)c2)S(C)(=O)=O)cc1	/	-5	-3	-16	0	27*	17*	6
CN(C)S(=O)(=O)c1cccc(COC(=O)CNC(=O)c2ccc(Br)o2)c1	/	/	-5	4	/	/	/	/
SMILES	ALR H2O2 inh	PolyA inhibitor	CaV13 ICDI inh	IDE act	PfM18AAP inh	IDE cell inh	IDE cell inh cf	HEK293 tox
CC(=O)c1ccc(-n2c(-c3cc(-c4ccco4)[nH]n3)n[nH]c2=S)cc1	?	2	/	-1	11	9	/	/
CS(=O)(=O)Oc1ccc2c(c1)O/C(=C\C=C\c1ccccc1)C2=O	-4	-12	-25	-11	4	33*	18*	16
Cc1cc([N+](=O)[O-])ccc1NC(=O)CSc1nncn1-c1ccccn1	-15	8	-2	4	-2	2	/	/
c1ccc(C(c2ccccn2)c2ccccn2)cc1	-6	17	-2	-7	1	17*	3	9
Cc1ccc(N2C(=O)c3cccc4c(N)ccc(c34)C2=O)c2cccnc12	-2	1	-22	-80	-1	84*	65*	68*
c1ccc2c(c1)[nH]c1c(N3CCCC3)ncnc12	-4	35	0	-12	2	16*	10	49*
O=C1Nc2ccccc2/C1=C/c1cccnc1	55	-9	0	3	17	0	/	/
COc1ccc(/C=C2\SC(=Nc3ccccc3)NC2=O)cc1	-3	-11	/	/	-4	/	/	/
Cc1cc(C(=O)N2CCCC(Nc3ccc(F)cc3)C2)n(C)n1 (stereo not drawn)	55	21	-3	9	4	1	/	/
CCN(CC)c1ccc(/C=C/C(=O)c2ccc(Br)cc2)cc1	5	-22	-39	-118	1	163*	61*	14
O=C(O)c1ccccc1-c1c2cc(I)c(=O)c(I)c-2oc2c(I)c(O)c(I)cc12	82*	/	-4	-174	/	147*	91*	27*
Cc1ccc2[nH]c3c(N4CCOCC4)ncnc3c2c1	-21	10	/	-11	5	29*	9	21
CN(C)c1ccc(/C=C(\C#N)C(=O)OCC(=O)N(C)C2CCS(=O)(=O)C2)cc1 (stereo not drawn)	1	/	-5	-8	/	16*	13	4
CCCCCCc1cc2cc(-c3nnc(-c4cc(OC)c(OC)c(OC)c4)o3)c(=O)oc2cc1O	-7	15	/	/	5	2	/	/
COc1ccccc1-c1ccc(/C=C2\C=CC(=O)O2)o1	/	-21	-136	/	1	29*	39*	12

Assay outcomes (PubChem BioAssay)
